Sm TGR inh – inhibitors of Schistosoma mansoni thioredoxin glutathione reductase. Q962Y6. purified TGR, DTNB reduction, TNB absorbance 405 nm. Potency, µM (doses to about 114 µM), for the others: at the top dose activity change, negative = inhibition, usual class: inhibitors. 3% of 360,000 active. AID 485364; also: % is scaled to controls: 0 for no effect and ±100 for the full control effect; nearly all actives have a fitted effect of over 60% in size
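TGR 20 nM + NADPH 100 uM (dispensed conc.), cpd preinc 15 min RT; start with NADPH (500 uM addition) then DTNB (15 mM addition). Kinetic TNB absorbance, 405 nm filter. Four-parameter Hill fit across titration.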
AMA1 RON2 block – inhibitors of Plasmodium falciparum AMA1-RON2 interaction. AlphaScreen AMA1-biotinylated RON2 peptide binding. Potency, µM (highest dose often 58.2 µM), for the others: at the highest dose activity change, negative = inhibition, most hits filed as inhibitors. 0.2% of 360,000 active;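 also: 0% = vehicle wells and -100% = peptide control; nearly all actives have a fitted effect of over 45% in size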
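AMA1 (3D7) with his tag at 25 nM final met compounds first, then biotinylated RON2 peptide at 25 nM; detection used donor plus acceptor beads, 10 µg/mL apiece, read by AlphaScreen after 30 min at room temperature.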
Pf growth 96h – inhibits malaria parasite growth, 96 h; P. falciparum luciferase reporter growth, 96 h; Potency, µM (highest dose often 28.7 µM), inactives show at the top dose activity change, negative = inhibition, actives largely listed as inhibitors; 6.9% of 320,000 active; also: % is scaled to controls: 0 for no effect and ±100 for the full control effect
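P. falciparum expressing integrated firefly luciferase, in erythrocytes at 2% hematocrit, 0.05% parasitemia, incubated with compounds 96 h at 37 C, 5% CO2. Growth inhibition read as loss of luminescence; two-generation exposure targets delayed-death apicoplast inhibitors.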
NS1 function inh – blocks influenza NS1 protein function. Potency, µM (series often up to 46.1 µM), inactives show at the highest dose activity, positive = more growth. 0.4% of 270,000 active; calls by dose curve; also: actives are rising curves; nearly all actives have a fitted effect of over 50% in size
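Growth recovery, yeast-based: influenza A NS1 expressed in S. cerevisiae causes slow growth, and suppressors are detected by OD600. The parent strain without NS1 is used as positive control.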
Pf growth 48h – P. falciparum growth inhibition at 48 hours (one generation). P. falciparum luciferase growth in erythrocytes, 48 h. Potency, µM (top dose mostly 28.7 µM), for the others: top-dose activity change, negative = inhibition, hits mostly inhibitors. 5.9% of 310,000 active; also: % is scaled to controls: 0 for no effect and ±100 for the full control effect
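Cell-based growth assay: transgenic P. falciparum expressing firefly luciferase, cultured in red cells within RPMI 1640 containing 0.5% w/v Albumax, 24 mM bicarbonate and gentamycin. A drop in luciferase activity indicates inhibition.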
The depositor's hits bear a star; ! = not active in a repeat. Most compounds without a hit are left out; they make up all but 11% or so of the library. Unless noted, calls follow the shape of the dose curve; as a rule, active = well fitted curve in the direction sought with a large enough effect; inconclusive = small, poorly fitted or top-dose-only effect, or another doubt; inactive = no such curve, though single readings can be large; an effect the other way counts as inactive or inconclusive. Potency is read from the fitted curve at half-maximal effect.

O=C(O)C1C2C=CC(C2)C1C(=O)Nc1cccc(F)c1 (stereo not given) was read as Sm TGR inh -1%, AMA1 RON2 block -8%, Pf growth 96h inconclusive, NS1 function inh 3% and Pf growth 48h -30%.
Screening C=CCn1c(SCC(=O)NCCCC(=O)OCC)nc2scc(-c3ccco3)c2c1=O returned Sm TGR inh 11%, AMA1 RON2 block 16%, Pf growth 96h -8% and Pf growth 48h 9%.
CCC1=C(OC(=O)N(CC)CC)N2C(=O)OC(=NCCc3c[nH]c4ccccc34)[C@]2(Cc2ccccc2)[C@H]2C1=CC[C@H]1C(=O)N(CC)C(=O)[C@H]12 was read as Sm TGR inh 0%, AMA1 RON2 block -13%, Pf growth 96h 13µM*, NS1 function inh 1% and Pf growth 48h 9.3µM*.
Screening Cc1ccc(C)c(NC(=O)CN(C)C(=O)c2ccc(S(=O)(=O)N3CCCCCC3)cc2)c1 returned Sm TGR inh -14%, AMA1 RON2 block -7%, Pf growth 96h -8% and Pf growth 48h inconclusive.
O=C(c1cc(-c2ccc(O)cc2)on1)N1CCc2ccccc2C1 was read as Sm TGR inh 2%, AMA1 RON2 block -17%, Pf growth 96h 0.37µM* and NS1 function inh -99%.
For CCCc1[nH]n(-c2ccc([N+](=O)[O-])cc2)c(=O)c1C=NCCN1CCNCC1 the results were Sm TGR inh 9%, Pf growth 96h 4%, NS1 function inh 2% and Pf growth 48h 19%.
`CSc1ncccc1C(=O)OCC(=O)c1ccc(Br)s1` gave Sm TGR inh 6%, AMA1 RON2 block 2%, Pf growth 96h 18% and Pf growth 48h 7%.
For CN(C)c1ccc(-c2noc(C3CCN(S(=O)(=O)c4cccc(Cl)c4)CC3)n2)cc1 the results were Sm TGR inh 9%, AMA1 RON2 block -2%, Pf growth 96h 0.19µM*, NS1 function inh -15% and Pf growth 48h inconclusive.
COc1ccc(N2C(=O)NC(=O)/C(=C\c3ccc([N+](=O)[O-])s3)C2=O)cc1 was read as Sm TGR inh 7.9µM*, AMA1 RON2 block -9%, Pf growth 96h 17% and Pf growth 48h 11%.
Screening O=C1NC[C@H](Cc2ccccc2)N(CC2CCN(CCCC3CCCC3)CC2)C1=O returned AMA1 RON2 block 16%.
Screening c1ccc(-c2ccc(-c3n(-c4ccccn4)c4ccccc4[n+]3-c3ccccn3)cc2)cc1 returned Sm TGR inh -9%, AMA1 RON2 block -21%, Pf growth 96h 15µM* and Pf growth 48h inconclusive.
Cc1cccc(NC(NC(=O)c2ccccc2[N+](=O)[O-])C(Cl)(Cl)Cl)c1 (stereo not given) was read as Sm TGR inh 3%, AMA1 RON2 block -4%, Pf growth 96h -5%, NS1 function inh -18% and Pf growth 48h -23%.
For Cc1cccn2c(=O)c(C(=O)N3CCN(c4ccc(Cl)cc4)CC3)cnc12 the results were Sm TGR inh 1%.
For COc1cc(OC)cc(N2C(=O)N(CC(=O)c3ccc(F)cc3)c3ccccc3S2(=O)=O)c1 the results were Sm TGR inh 1%.
For O=C(Nc1cccc(S(=O)(=O)N2CCCC2)c1)c1cccc(S(=O)(=O)N2CCOCC2)c1 the results were Sm TGR inh -3%, AMA1 RON2 block -4%, Pf growth 96h inconclusive and Pf growth 48h 12µM*.
`CC(C)[C@H](NC(=O)c1cccc(S(=O)(=O)N2CCOCC2)c1)C(=O)Nc1nc2ccccc2s1` gave Sm TGR inh -10%, AMA1 RON2 block -3%, Pf growth 96h 10µM*, NS1 function inh 23% and Pf growth 48h 15µM*.
For CCOCCCNC(=O)c1cc(Sc2ccc(F)cc2)nc2ccccc12 the results were Sm TGR inh -7%, AMA1 RON2 block 16%, Pf growth 96h 13µM*, NS1 function inh -6% and Pf growth 48h 17%.
CN(C)c1ccc(N=Nc2ccccc2Br)cc1 was read as Sm TGR inh -5%, AMA1 RON2 block 11µM*, Pf growth 96h 441%, NS1 function inh -3% and Pf growth 48h 98%.
`CCCNC(=O)c1ccc(N2CCC3(CC2)CC(c2ccccc2)=NO3)c(NC(=O)c2cccc(OC)c2)c1` gave Sm TGR inh -4%, AMA1 RON2 block 9%, Pf growth 96h 2.1µM*, NS1 function inh -32% and Pf growth 48h inconclusive.
Screening Cn1c(CN2CCN(c3cccc(Cl)c3)CC2)nc2ccccc21 returned Sm TGR inh -9%, AMA1 RON2 block 23%, Pf growth 96h inconclusive, NS1 function inh -39% and Pf growth 48h 13µM*.
Screening CCN(C(=O)c1ccc2c(Cl)c3c(nc2c1)CCC3)c1ccc(C)c(C)c1 returned Sm TGR inh -2%, AMA1 RON2 block -24%, Pf growth 96h 10µM*, NS1 function inh inconclusive and Pf growth 48h inconclusive.
`C[C@H](CCC(=O)O)[C@H]1CC[C@H]2[C@@H]3[C@H](O)C[C@@H]4C[C@H](O)CC[C@]4(C)[C@H]3C[C@H](O)[C@]12C` gave Sm TGR inh -2%, AMA1 RON2 block -11%, Pf growth 96h 12µM*!, NS1 function inh 7% and Pf growth 48h 9.3µM*!.
`O=S1(=O)C=C(Sc2nc3cc(Cl)ccc3o2)c2ccccc21` gave Sm TGR inh 1.6µM*, AMA1 RON2 block 11%, Pf growth 96h 19%, NS1 function inh 9% and Pf growth 48h inconclusive.
For Cc1cccn2c(=O)c3cc(C#N)c(=NC(=O)c4cccs4)n(CCCOC(C)C)c3nc12 the results were Sm TGR inh -24%, AMA1 RON2 block 2%, Pf growth 96h 1.9µM*, NS1 function inh 6% and Pf growth 48h 1.7µM*.
Screening O=C(O)c1ccc(NC2=C/C(=N/S(=O)(=O)c3ccccc3)c3ccccc3C2=O)cc1 returned Sm TGR inh 20µM*, AMA1 RON2 block inconclusive, Pf growth 96h -22% and Pf growth 48h inconclusive.
Cn1cc(CN2CCC(C(=O)NC(c3ccc(F)cc3)c3ccc4ccccc4n3)CC2)c2ccccc21 (stereo not given) was read as AMA1 RON2 block -28%.
Screening O=C(Cn1c(=O)n(-c2ccc(F)cc2)c(=O)c2sc3ccccc3c21)NC1CCCCC1 returned Sm TGR inh 8%.
`O=C(c1ccc(-c2cccc(C(F)(F)F)c2)o1)N1CCOCC1` gave Sm TGR inh -14%, AMA1 RON2 block -5%, Pf growth 96h 6%, NS1 function inh -61% and Pf growth 48h 31%.
For O=C(Nc1ccc(S(=O)(=O)N2CCCC2)cc1)C1COc2ccccc2O1 (stereo not given) the results were Sm TGR inh -11%, AMA1 RON2 block -6%, Pf growth 96h 26%, NS1 function inh -65% and Pf growth 48h -10%.
For O=C(c1ccc(Cl)cc1)N1CCCC(C(=O)N2CCCCC2)C1 (stereo not given) the results were Sm TGR inh 4%, AMA1 RON2 block 11%, Pf growth 96h 33%, NS1 function inh -1% and Pf growth 48h 7%.
CN1CCN(c2oc(/C=C/c3ccc(F)cc3)nc2C#N)CC1 was read as Sm TGR inh -1%.

Source: PubChem BioAssay
